Source: PubChem BioAssay
aSyn UTR act: Activators via SNCA 5'UTR binding, MLPCN; alpha-synuclein 5'UTR reporter, activators screen; activity score, % (tested at 7.5 µM), hits read low; 300,000 tested, 7.1% active; AID 1814; in the data active means activity score below about -60%
The depositor's hits bear a star. Only a sample is shown.

SMILES | aSyn UTR act
CCOC(=O)c1oc2cccc(OC(C)=O)c2c1C | -85*
Nc1ccccc1C(=O)N/N=C1\C2CN3CCN(C2)CC1(c1ccccc1)C3 | -92*
CC(=O)Nc1ccc(-c2csc(Nc3ncccn3)n2)cc1 | -89*
Cc1ccc(C(=O)N/C(N)=N/c2nc3ccccc3o2)cc1 | -114*
C[n+]1c(/C=C/c2ccc(O)cc2)ccc2ccccc21 | -172*
COc1ccccc1-c1noc(-c2cccnc2)n1 | -112*
COc1ccc(-c2noc(-c3ccc(Br)o3)n2)cc1OC | -97*
CN(Cc1nc(-c2cccc(Cl)c2)no1)C1CCOCC1 | -121*
O=C1CC(c2ccc3c(c2)OCCO3)Oc2ccc([N+](=O)[O-])cc21 (stereo not drawn) | -163*
COc1ccc(/C=C/C(=O)Nc2ccccc2C(=O)O)cc1 | 83
c1coc(-c2nc(-c3ccncc3)no2)c1 | -122*
O=C(NC(=S)N1CCOCC1)c1cc2ccccc2o1 | -74*
CC(=O)Nc1ccc(/C(C)=N\NC(=O)c2ccc(-c3ccccc3)cc2)cc1 | 96
COc1ccc(NC(=O)Nc2ccc(Br)cn2)cc1 | -146*
COC(=O)c1ccc2nc(NC(=O)COC(=O)CSc3nc(C)cc(C)n3)sc2c1 | -88*
CCC(=O)c1ccc(N2CCC(C)CC2)c(F)c1 | -99*
O=C(c1ccco1)N1CCc2ccccc21 | -97*
CC(=O)NC12CC3CC(C1)CC(C(=O)OCC(=O)c1ccc4c(c1)OCCO4)(C3)C2 | -134*
COc1cc(/C=N/OCC(=O)NC2CCCCC2)ccc1OCc1ccccc1 | -97*
CCn1cc(C(=O)Nc2ccc(Cl)cc2Cl)cn1 | -72*
COc1cccc(NC(=O)COc2ccccc2C(N)=O)c1 | -75*
C/C(=N/NC(=O)c1ccco1)c1ccc(NC(=O)c2ccc(F)cc2)cc1 | -109*
CC(C)(C)C(=O)N1CCN(c2nc3ccc(Cl)cc3s2)CC1 | -237*
Cc1ccc(-c2nc(-c3ccccn3)no2)cc1Cl | 104
O=C(N/N=C/c1ccccc1Cl)c1n[nH]c2c1CCCC2 | 83
SMILES | aSyn UTR act
O=C(Nc1ccccc1-c1ccccc1)C12CC3CC(CC(C3)C1)C2 | -78*
Cc1nc(SCc2ccc(OCCC(C)C)cc2)n[nH]1 | -71*
CC(=O)c1ccc(NC(=O)c2ccc(C)c(Br)c2)cc1 | -125*
O=C(NC(=S)NNC(=O)c1cnccn1)c1ccc(Cl)cc1 | 61
Clc1ccc(-c2noc(CCCc3ccccc3)n2)cc1 | -97*
CC(=Nc1ccc(C)c(C)c1)C1=C(O)CSC1=O | -122*
CCCNC(=O)c1ccc(-c2nc3ccccc3s2)s1 | 79
O=C(Nc1ccc(-c2cnco2)cc1)c1ccccc1 | -172*
CCCNC(=O)c1noc2c1CCc1cc(OC)ccc1-2 | -71*
O=C(CNCc1ccc(Cl)cc1)Nc1ccc2c(c1)OCCO2 | -99*
CC1=C([N+](=O)[O-])C(c2ccccc2)C2=C(N1)c1ccccc1C2=O (stereo not drawn) | 113
O=C(Nc1ccc2c(c1)OCCO2)c1ccc(Br)o1 | -114*
O=C(O)c1ccc(/C=C/c2ccc3cccc(O)c3n2)cc1 | -188*
CC(=C/c1ccc(C(C)C)cc1)/C=N/NC(=O)CSc1ccccn1 | -164*
CCOC(=O)c1cccnc1SCC(=O)Nc1ccc(C)cc1 | -64*
Cc1ccc(C(=O)Nc2cccc(-c3ccc(N4CCOCC4)nn3)c2)cc1C | -73*
O=C(c1cnn2cccnc12)N1CCN(c2ccccc2)CC1 | -64*
COc1ccccc1CC(=O)NCc1csc(-c2cccs2)n1 | -117*
O=C(Cc1cccs1)Nc1cccc(-c2nc3cc4ccccc4cc3[nH]2)c1 | -92*
Cc1nc2cc(NC(=O)CCS(=O)(=O)c3ccccc3)ccc2s1 | -172*
COc1ccccc1NC(=O)C(=O)/C=C(\O)c1ccccc1 | -131*
O=C(Nc1ccc(N2CCCCC2)cc1)c1ccccn1 | 114
O=C(Nc1cccc(Cl)c1N1CCCC1)c1cc2ccccc2o1 | -74*
CCN1CCN(Cc2ccc(NC(=O)Nc3ccccc3Cl)cc2)CC1 | -87*
c1coc(CNc2nc(-c3ccncc3)cs2)c1 | -92*
SMILES | aSyn UTR act
Cc1ccc(C(=O)Nc2ccc3cn[nH]c3c2)cc1S(=O)(=O)N1CCCCC1 | -111*
C/C(=N\NC(=O)c1ccc(O)cc1)c1cccc(NC(=O)c2ccc(Cl)cc2)c1 | -161*
O=C(OCc1nc2ccccc2s1)c1cnccn1 | -134*
COc1ccc(Nc2ncccc2C(=O)O)cc1 | -77*
C/C(=N\NC(=O)CSCc1ccccc1Cl)c1cc(O)ccc1O | 62
C(=C\c1nc(-c2cccnc2)no1)/c1ccccc1 | -153*
CCN1C(=O)/C(=C2/C=Cc3ccccc3N2C)OC1=S | -200*
CN(C)c1ccc(-c2ccc3c(=O)c4ccccc4n(C)c3c2)cn1 | -106*
CC(=O)c1cccc(NC(=O)/C=C/c2ccc([N+](=O)[O-])s2)c1 | -326*
CC(=O)c1cccc(NC(=O)Nc2nc(C)cc(C)n2)c1 | -85*
O=C(NNC(=S)Nc1ccccc1)Nc1ccccc1 | -92*
c1coc(CSc2ncnc3c2oc2ccccc23)c1 | -91*
CCOc1ccccc1NC(=O)c1oc2ccccc2c1NC(=O)C1CCCO1 (stereo not drawn) | -63*
Oc1ccc(N=Nc2ccc3ccccc3c2)cc1 | -73*
Cc1ccc2nc(-c3ccc(NC(=S)NC(=O)C(C)C)cc3)sc2c1 | -208*
CCN1C/C(=C/c2ccc(N3CCOCC3)cc2)C(=O)/C(=C/c2ccc(N3CCOCC3)cc2)C1 | -412*
O=C(Nc1cccc(O)c1)c1noc2c1CCCCC2 | 57
COc1ccc(NC(=O)Nc2cccs2)cc1OC | -82*
CC(=O)c1ccc(NC(=O)CN2CCCC2)cc1 | -63*
COc1ccc(/C=N/NC(=O)c2cccc(NC(=O)c3ccccc3Cl)c2)cc1 | -99*
CN(C)/C=N/c1ncc(C(=O)c2ccccc2)s1 | -160*
Cc1ccc(NC(=O)CN(C)C(=O)Cn2ncc(Cl)c(Cl)c2=O)cc1 | 82
Cc1cc(=O)n2nc(-c3ccc(C(F)(F)F)cc3)sc2n1 | -149*
CCn1c(SCc2nc3ccccc3s2)nnc1-c1ccccc1 | -117*
O=c1[nH]cnc2scc(-c3ccc(-c4ccccc4)cc3)c12 | -88*
SMILES | aSyn UTR act
Brc1c(CSc2nc3ccccc3o2)nc2ncccn12 | -118*
O=C(CSc1nnc(-c2cccc(F)c2)o1)N1CCOCC1 | -75*
c1ccc(N2CCN(c3nc4cc5c(cc4s3)OCO5)CC2)cc1 | -142*
COCCCN=C1NN=C(c2cc(C)n(Cc3ccco3)c2C)CS1 | 94
Oc1ccccc1-c1nnc(COc2ccc(Cl)cc2Cl)o1 | -170*
Cc1ccnc(NC(=O)C2CC(=O)N(Cc3ccccc3)C2)c1 (stereo not drawn) | -112*
O=C(CCl)Nc1cccc(S(=O)(=O)NC2=NCCC2)c1 | -180*
CCOc1ccc(NC(=O)CN(c2ccc(OC)cc2)S(C)(=O)=O)cc1 | -138*
CN(C)CCN(C(=O)c1ccc2c(c1)OCCO2)c1nc2ccc(Cl)cc2s1 | -159*
O=C(Nc1ccccc1)Nc1c(F)cccc1F | -66*
CNC(=O)c1cc2c(s1)-c1ccccc1CC2 | -133*
Cc1nc(Nc2ccccc2)c2oc3ccc(Cl)cc3c2n1 | -93*
Cc1ccnc(NC(=O)Nc2ccc3c(c2)N(C)C(=O)CS3)c1 | -97*
COc1ccccc1N1CCN(/N=C/c2ccc([N+](=O)[O-])cc2)CC1 | -159*
